Hit rate of the full screen: of about 390,000 compounds, about 2,600 (0.67%) were called active. The full list was thinned out, with actives kept by preference. Values without a mark were called inactive.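 How the source made its calls: active means mean inhibition of replicates at least 50% and at least half of replicates each reaching 50%; inconclusive means half or more replicates reach 50% but mean below 50%; inactive means the rest.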

This assay addresses Transforming acidic coiled-coil-containing protein 3 (Homo sapiens) (UniProt Q9Y6A5). The assay can be described thus: disruptors of ARNT/TACC3 protein interaction, primary screen, biochemical, AlphaScreen, single concentration (AID 623870).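 Further: 0% = complete ARNT plus TACC3 wells and 100% = ARNT alone without TACC3.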 The settings on record: AlphaScreen His-ARNT PAS-B/GST-TACC3 binding, luminescence; at 9.99 µM; hits give high values; TACC3 fragment carries E629A point mutation. A general note: In Alpha technology, singlet oxygen from a donor bead excites a nearby acceptor bead.
One may read the inhibition as the relative decrease from the control value, in per cent. `COc1ccc(S(=O)(=O)N(C)C[C@H]2OCCCC[C@H](C)Oc3ccc(NC(=O)CCC(F)(F)F)cc3C(=O)N([C@@H](C)CO)C[C@@H]2C)cc1`: the inhibition was 1.97%.

On to `O=c1cc(CCl)nc2scc(-c3ccccc3)n12`, for which the inhibition is -9.12%.

On to `Cc1c(NC(=O)C(=O)N/N=C/c2cccs2)c(=O)n(-c2ccccc2)n1C`, for which the inhibition was 4.89%.

For the compound `Cc1cccc(NC(=O)C(C)N2C(=O)C3C4CC(C(Br)C4Br)C3C2=O)c1` (stereo not drawn), the inhibition was 5.02%.

Turning to `CC(C)NC(=O)Nc1ccc2c(c1)CC(=O)N([C@@H](C)CO)C[C@@H](C)[C@H](CN(C)CC1CC1)O2`, the inhibition was -5.56%.

`COc1ccc(S(=O)(=O)N2C[C@@H](O)COC[C@H]3O[C@H](CC(=O)N[C@H]4CCN(Cc5ccccc5)C4)CC[C@@H]32)cc1`: the inhibition is -2.17%.

With `CC(C)(C)[S@](=O)N1Cc2cc(C(=O)N3CCCCC3)nc(-c3cccc(-c4ccccc4F)c3)c2[C@@H]1CCO`, the inhibition was 9.08%.

Turning to `Cc1ccccc1Nc1nc(N)nc(CN2CCN(c3ccccn3)CC2)n1`, the inhibition was 86% (active).

`CCCC(NC(=O)c1ccco1)c1nc2ccccc2[nH]1` (stereo not drawn): the inhibition is -4.8%.

Turning to `CNC[C@H]1Oc2cc(C#Cc3ccccn3)ccc2S(=O)(=O)N([C@H](C)CO)C[C@@H]1C`, the inhibition is 47.7% (active).

Regarding `COc1cc(C2C(C#N)=C(N)Oc3n[nH]c(-c4ccccn4)c32)cc(OC)c1OC` (stereo not drawn), the inhibition was 71.4% (active).

Turning to `CCCc1cc(=O)oc2c(C)c(O)c(CN3CCCCC3)cc12`, the inhibition is 0.049%.

For the compound `O=C(NC1CCCC1)[C@H]1[C@H](CO)[C@H]2Cn3c(ccc(-c4ccccc4)c3=O)[C@H]2N1CCc1ccccc1`, the inhibition was 5.95%.

Regarding `COc1ccc(NC(=O)O[C@@H](c2ccc(OCCO)cc2)[C@@H](C)CCO)cc1`, the inhibition is -10.6%.

With `Cc1noc(C)c1NC(=O)Nc1ccc2c(c1)CC(=O)N([C@@H](C)CO)C[C@@H](C)[C@H](CN(C)Cc1ccc(Oc3ccccc3)cc1)O2`, the inhibition was 15.6%.

Regarding `CCOc1cc(N2CCOCC2)c(OCC)cc1NC(=O)COc1cccc2cccnc12`, the inhibition was 59.4% (active).

Take `COc1cc(Cl)cc(C2NC(=O)NC(C)=C2C(=O)NCc2ccccc2)c1O` (stereo not drawn): the inhibition is -0.141%.

For `C[C@@H]1CCCCO[C@H](CN(C)C(=O)Nc2cccc3ccccc23)[C@H](C)CN([C@@H](C)CO)C(=O)c2cc(NC(=O)CCCN(C)C)ccc2O1`, the inhibition was 14.2%.

With `CO[C@@H]1CC[C@@H]2CCOc3ccc(C#N)cc3C(=O)N(C)C[C@@H](C)C(=O)N(C)C[C@@H]1O2`, the inhibition is -7.05%.

In the case of `CCCC#Cc1ccc2c(c1)O[C@@H](CN(C)C(=O)CC)[C@@H](C)CN([C@H](C)CO)S2(=O)=O`, the inhibition is 5.6%.

`COc1ccccc1NC(=O)N[C@H]1CC[C@@H](CC(=O)N[C@@H](C)c2ccccc2)O[C@H]1CO`: the inhibition is -7.69%.

Consider `Cc1noc(C)c1NC(=O)Nc1ccc2c(c1)C(=O)N([C@@H](C)CO)C[C@H](C)[C@H](CN(C)S(=O)(=O)c1cn(C)cn1)OCCCC[C@@H](C)O2`, for which the inhibition was -9.38%.

For the compound `COc1ccccc1C#Cc1ccc([C@@H]2[C@H](CO)N3CCCCN(CCC(F)(F)F)C[C@@H]23)cc1`, the inhibition is 26%.

As to `COc1ccc(S(=O)(=O)N(C)C[C@H]2OCCCC[C@@H](C)Oc3ccc(NC(=O)CCC(F)(F)F)cc3C(=O)N([C@@H](C)CO)C[C@H]2C)cc1`, the inhibition was -1.27%.

On to `Cc1ccc(S(=O)(=O)Nc2ccc3c(c2)CC(=O)N([C@@H](C)CO)C[C@@H](C)[C@@H](CN(C)S(=O)(=O)c2ccccc2)O3)cc1`, for which the inhibition is -1.52%.

For the compound `CCOC(=O)c1ccc(NC(=O)C2CC(=O)Nc3nc4ccccc4n32)cc1` (stereo not drawn), the inhibition was 1.15%.

Consider `CN(C(=O)c1ccccc1)c1nccnc1C#N`, for which the inhibition is 48.5% (active).

On to `Cc1ccccc1N1CCN(C(=O)c2cccnc2)CC1`, for which the inhibition was -7.09%.

As for `Cc1ccc(-c2ccc(/C=C(\C#N)C(N)=S)o2)c([N+](=O)[O-])c1`, the inhibition was 1.03%.

Consider `C[C@@H]1CN([C@@H](C)CO)S(=O)(=O)c2ccc(C3=CCCC3)cc2O[C@H]1CN(C)C(=O)CC1CC1`, for which the inhibition is 3.76%.

Regarding `CN(C)C(=O)c1cccc(-c2ccc3c(c2)[C@H]2[C@H](CCN2S(=O)(=O)c2cn(C)cn2)[C@@H](CO)N3)c1`, the inhibition was 0.583%.

On to `CO[C@H]1CN(C)C(=O)c2cc(NS(=O)(=O)CC(F)(F)F)ccc2OC[C@@H](C)N(C(=O)c2ccc3c(c2)OCO3)C[C@@H]1C`, for which the inhibition was 8.14%.

Turning to `CC1=NN(c2ccc(Cl)c(C(=O)O)c2)C(=O)/C1=C/c1ccc(-c2ccccc2[N+](=O)[O-])o1`, the inhibition is 29.2% (active).

In the case of `O=C1O[C@@H](c2ccccc2)[C@@H](c2ccccc2)N2[C@@H](c3ccccc3OCCO)[C@]3(C(=O)Nc4ccccc43)[C@@H](C(=O)N3CCCCCCC3)[C@H]12`, the inhibition is 29.4%.

Take `C[C@@H]1CN([C@@H](C)CO)C(=O)c2cccc(N(C)C)c2O[C@@H]1CN(C)S(=O)(=O)c1ccccc1`: the inhibition is -5.11%.

As to `C[C@@H]1CN([C@@H](C)CO)C(=O)c2cccc(NC(=O)c3ccncc3)c2O[C@H]1CN(C)S(=O)(=O)c1ccc(F)cc1`, the inhibition was -8.57%.

As to `CN1CCN(C(=O)C[C@H]2CC[C@H]3[C@H](COc4ccc(NC(=O)C5CC5)cc4C(=O)N3C)O2)CC1`, the inhibition was -1.07%.

On to `Cc1cccc(-c2ccc([C@@H]3[C@@H](CO)N4CCCCN(S(=O)(=O)c5cccs5)C[C@H]34)cc2)c1`, for which the inhibition is 14.3%.

For `C[C@@H]1CCCCO[C@H](CN(C)C(=O)CCC(F)(F)F)[C@@H](C)CN([C@@H](C)CO)C(=O)c2cc(NC(=O)c3ccncc3)ccc2O1`, the inhibition is 11%.

On to `COc1cc(-c2nnc(NC(=O)C3=COCCO3)o2)cc(OC)c1OC`, for which the inhibition is 45.2% (active).

Consider `N#CC1=C(N)Oc2c(sc3ccccc23)C1c1ccco1` (stereo not drawn), for which the inhibition was 34.5%.

For the compound `COCC(=O)N1C[C@H]2[C@@H](c3ccccc31)[C@@H](CO)N2Cc1ccccc1`, the inhibition is 4.41%.

As to `O=C(NCc1cccnc1)c1nc(-c2cccs2)no1`, the inhibition was -5.94%.

As to `CNC(=S)N/N=C/c1ccc(N2CCOCC2)s1`, the inhibition was 46.8% (active).

`CCC(CC)c1nnc(NC(=O)C2=COCCO2)s1`: the inhibition is -6.14%.

Regarding `CCOc1ccc(-n2c(O)c(/C=N/Nc3nnc(C)c(=O)[nH]3)c3ccccc3c2=O)cc1`, the inhibition is 66.5% (active).

In the case of `O=C(N[C@@H]1CC[C@@H](CCn2cc(-c3ccccn3)nn2)O[C@@H]1CO)c1ccccc1`, the inhibition was 40.7%.

Turning to `CN(C)C(=O)C[C@@H]1CC[C@H]2[C@@H](COC[C@H](O)CN2C(=O)c2ccncc2)O1`, the inhibition was -9.54%.

For the compound `Cc1noc(C)c1NC(=O)Nc1cccc2c1O[C@H](CN(C)C(=O)Nc1c(C)noc1C)[C@@H](C)CN([C@@H](C)CO)C2=O`, the inhibition is 2.88%.

Regarding `Oc1ccc(N=Nc2nccs2)c(O)c1`, the inhibition is 80.9% (active).

In the case of `C[C@H](CO)N1C[C@H](C)[C@@H](CN(C)Cc2ccc(Cl)c(Cl)c2)Oc2c(NC(=O)Nc3ccccc3)cccc2C1=O`, the inhibition is 6.91%.

On to `CC=Cc1ccc2n(c1=O)C[C@@H]1[C@@H](CO)[C@H](C(=O)NCC)[C@H]2N1CCC(F)(F)F` (mixture of isomers), for which the inhibition was -2.83%.

In the case of `CC1=C(C(=O)OC2CCCCC2)C(c2cccnc2)n2ncnc2N1` (stereo not drawn), the inhibition was -3.41%.

In the case of `O=C1c2ccccc2-c2ncnc3c(N4CCOCC4)cc(N4CCOCC4)c1c23`, the inhibition is 11.8%.

Take `O=C(C[C@H]1CC[C@H](NC(=O)C2CCC2)[C@@H](CO)O1)NCCCN1CCOCC1`: the inhibition was 0.473%.

As for `COc1cccc(-c2coc3cc4oc(=O)c(CC(=O)O)c(C)c4cc23)c1`, the inhibition was 17.2%.

Consider `Oc1c(CN2CCCC2)cc(COCc2ccccc2)c2cccnc12`, for which the inhibition is 64.5% (active).

For the compound `N#CC1=C(N)Oc2c(ccc3cccnc23)C1c1ccncc1` (stereo not drawn), the inhibition is 71.2% (active).

Turning to `Cc1ccc(S(=O)(=O)N(C)C[C@H]2Oc3c(NC(=O)C4CC4)cccc3C(=O)N([C@@H](C)CO)C[C@@H]2C)cc1`, the inhibition is -6.68%.

As for `CCOC(=O)c1ccc(Nc2cc3ccccc3c(=O)[nH]2)cc1`, the inhibition was 4.54% (active).

Regarding `O=C(NNc1nc(N2CCCC2)nc(N2CCCC2)n1)c1ccccc1`, the inhibition was -2.38%.

For the compound `Cc1oc2c(C)c3oc(=O)c(CC(=O)N[C@@H](CC(C)C)C(=O)N[C@@H](Cc4ccccc4)C(=O)O)c(C)c3cc2c1C`, the inhibition is 2.61%.

Regarding `COc1ccccc1-c1nnc(NC(=O)c2cccc(N3C(=O)CCC3=O)c2)o1`, the inhibition was 60.7% (active).

`Oc1ccc(Br)cc1/C=N/Nc1ccccn1`: the inhibition was 44.2% (active).

Consider `C[C@@H](O)C#Cc1cnc2c(c1)C(=O)N([C@@H](C)CO)C[C@H](C)[C@H](CN(C)Cc1cncnc1)O2`, for which the inhibition was -0.882%.

Take `COc1ccc(S(=O)(=O)N2CCCCN3[C@H](CO)[C@H](c4ccc(C5=CCCCC5)cc4)[C@@H]3C2)cc1`: the inhibition was -0.894%.

Turning to `Cc1ccsc1/C=N/NC(=O)Cc1cc(=O)[nH][nH]1`, the inhibition was 1.12%.

For the compound `Cn1c(=NC(=O)c2ccco2)sc2cccc(F)c21`, the inhibition is -2.41%.

For the origin of these results see PubChem BioAssay AID623870 (Broad Institute, 2012).
